An excerpt weighted towards active compounds, which were near 5.5% of everything screened.
Giardia killer – Small Molecules that selectively kill Giardia lamblia: qHTS. Giardia lamblia trophozoite viability. activity change, % at 7.66 µM, hits read low. 340,000 tested, 0.15% active; in the data active = activity change below about -80%; inconclusive = between about -30% and that limit;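 also: parasites exposed to compound for two days anaerobically before the ATP read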
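Media and compound were dispensed first, then trophozoites at 100 cells/well; plates sat 48 hrs at 37 deg C without oxygen before ATP luminescence reagent was added and read after 15-30 min at room temperature.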
FBPA coupling cs – qHTS Assay for Inhibitors of Fructose-1,6-bisphosphate Aldolase from Giardia Lamblia: Coupling assay counterscreen; 290,000 tested, 0.67% active; coupling enzyme system counterscreen, AmpLite Red fluorescence; activity change, negative = inhibition, % at 58.2 µM, hits read low; in the data active = activity change below about -30%
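Final compound at 57.5 uM, incubated 10 min at RT with coupling enzyme reagent (glyceraldehyde-3-phosphate), then 20 min with substrate and AmpLite Red detection. Fluorescence read at 525/598 nm; tests interference with the coupling assay, not aldolase inhibition.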
ELG1 DNA repair – qHTS screen for small molecules that inhibit ELG1-dependent DNA repair in human embryonic kidney (HEK293T) cells expressing luciferase-tagged ELG1; HEK293T ELG1-luciferase reporter, luminescence, 16 h; DNA damage induced by 5-fluorouridine; Potency, µM (doses to about 46.1 µM), for inactives: at the top dose activity change, negative = inhibition, actives largely listed as inhibitors; 330,000 tested, 2.3% active; AID 504467, 2011; also: potency is read from the fitted curve at half-maximal effect; nearly all actives have a fitted effect of over 55% in size
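Luminescence from the luciferase reporter, measured 30 min after ONE-Glo reagent at room temperature, was the read-out. Beforehand, 2,000 cells per well were exposed for 16 hr at 37 °C to 5-fluorouridine together with compound or vehicle.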
Sfp inh – qHTS Assay for Inhibitors of Bacillus subtilis Sfp phosphopantetheinyl transferase (PPTase); Potency, µM, for the others: largest response in the series, negative = inhibition, actives largely listed as inhibitors; Biochemical Sfp PPTase activity, qHTS; 4'-phosphopantetheinyl transferase ffp (Bacillus subtilis), Q9F4F7; 310,000 tested, 3.5% active;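 also: the enzyme is Sfp with the accession as filed and its product quenches rhodamine fluorescence; potency is read from the fitted curve at half-maximal effect; 0% = enzyme reaction without inhibitor and -100% = no enzyme wells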
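Sfp 15 nM + cpd, 15 min RT; start w/ rhodamine-CoA 5 uM, BHQ-2-YbbR 12.5 uM (final); 50 mM Hepes pH 7.6, 10 mM MgCl2, 0.01% NP-40, 0.01% BSA; read 525/598 nm at 0 and 30 min.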
* marks the source's active call; other numbers are inactive results; ? = inconclusive; . = no result given. Unless noted, calls follow the shape of the dose curve; as a rule, active = well fitted curve in the direction sought with a large enough effect; inconclusive = small, poorly fitted or top-dose-only effect, or another doubt; inactive = no such curve, though single readings can be large; an effect the other way counts as inactive or inconclusive. Unless noted, % is scaled to controls: 0 for no effect and ±100 for the full control effect.

SMILES	Giardia killer	FBPA coupling cs	ELG1 DNA repair	Sfp inh
CN1C(=O)C(=Cc2ccccc2OCc2ccc(C(=O)O)cc2)C(=O)N(C)C1=O	0	9	7%	-28%
CCOP(=S)(OCC)Oc1ccc(Cl)cc1Cl	.	3	.	?
CCOC(=O)Cn1cc([N+](=O)[O-])nc1[N+](=O)[O-]	-21	-39*	0%	-5%
N[C@@H](CCCCP(=O)(O)O)C(=O)O	.	9	.	-7%
CN1C(=O)CCS(=O)(=O)C1c1ccc(Cl)cc1 (stereo unspecified)	.	-2	.	19%
O=C(O)CNC(=O)C(CS)Cc1ccccc1 (stereo unspecified)	6	.	?	0.79µM*
CCn1cc(C=C2C(=O)N(C)C(=O)N(C)C2=O)c2ccccc21	?	1	-10%	7%
COc1ccc(C(=O)C2CCCN(Cc3ccccn3)C2)c(OC)c1 (stereo unspecified)	-3	0	13%	-3%
C=C(C=O)CC1CC(O)[C@]2(C)OC3CC4OC5C[C@]6(C)O[C@]7(C)CCC8OC9C[C@]%10(C)OC%11C(C)=CC(=O)OC%11CC%10OC9C[C@@H](C)C8OC7CC6O[C@]5(C)CC5OC5C4OC3CC2O1 (stereo partly specified)	10	1	4.1µM*	11%
Nc1c(C(=O)NCc2ccco2)c2nc3ccccc3nc2n1Cc1ccc(F)cc1	-7	-40*	?	-74%
CN1C(=O)C(=Cc2ccc(N3CCCCC3)o2)C(=O)N(C)C1=S	3	0	?	56µM*
O=C1NC(=O)C(=Cc2ccc3ccccc3c2)C(=O)N1	14	4	5%	40µM*
C=C1[C@@H](C)[C@H]2[C@H](Cc3ccccc3)NC(=O)[C@]23[C@H](OC(C)=O)/C=C/[C@](C)(O)C(=O)[C@@H](C)C/C=C/[C@H]3[C@@H]1O	.	4	.	11%
C/C=C1\C[N@@+]2(C)CC[C@@]34C(=C(C=O)[C@H]1C[C@H]32)Nc1ccccc14	.	-2	.	35µM*
COC(=O)[C@@]1(Cc2ccccc2)[C@H]2c3cc(C(=O)N(C)C)[nH]c3C[C@H]2CN1C(=O)c1ccccc1	.	-1	.	11%
COc1ccc(N2C(=O)CS(=O)C(c3ccccc3)C2=O)cc1 (stereo unspecified)	19	3	15%	1.6µM*
Nc1ncnc2c1ncn2[C@@H]1O[C@@H]2CO[P@](=O)(S)O[C@H]2[C@H]1O	.	3	.	-4%
COc1ccc(CN2C(=O)NC(=O)/C(=C\c3ccco3)C2=O)cc1	-5	1	?	71µM*
CCN1CC2(OC(=O)c3ccccc3NC(C)=O)CCC(OC)[C@]34C1[C@H](CC23)[C@@]1(O)C[C@H](OC)[C@H]2CC4C1(O)[C@H]2OC (stereo partly specified)	.	1	.	-6%
COC(C/C=C/C=C/CC/C=C\CC(C)/C=C\C(=C/C(=O)O)CC(=O)O)/C(C)=C\C=C(/C)C(=O)O (stereo unspecified)	.	.	.	5%
O=C1NC(=O)N(CCc2ccc(F)cc2)C(=O)/C1=C/c1ccco1	-2	1	?	50µM*
O=C1NC(=O)N(Cc2ccco2)C(=O)/C1=C/c1ccc(-c2cccc([N+](=O)[O-])c2)o1	-8	6	?	20µM*
Cc1ccc(N2C(=O)/C(=C/c3ccc(CN(CCC#N)S(C)(=O)=O)o3)C(=O)NC2=S)cc1	-4	-1	-2%	20µM*
O=C(O)CCn1cc(C=C2C(=O)NC(=S)NC2=O)c(-c2cc3ccccc3oc2=O)n1	-12	4	-16%	10µM*
O=C(CCn1c(=O)oc2ccccc21)N1CCN(C(c2ccccc2)c2ccccc2)CC1	4	1	13µM*	6%
SMILES	Giardia killer	FBPA coupling cs	ELG1 DNA repair	Sfp inh
COc1ccc(/C=C2\C(=O)NC(=O)N(Cc3ccccc3)C2=O)c(OC)c1OC	19	2	22%	35µM*
C/C(O)=C(/C#N)C(=O)Nc1cc(Br)ccc1Br	.	16	.	8%
C[C@H](NC(=O)[C@@H](N)Cc1ccc(O)cc1)C(=O)N[C@@H](Cc1ccccc1)C(=O)NCC(=O)N[C@@H](Cc1ccc(O)cc1)C(=O)N1CCC[C@H]1C(=O)N[C@@H](CO)C(N)=O	.	.	.	21%
N#CCCn1cc(C(=O)Nc2ccc([N+](=O)[O-])cc2)c(-c2ccc3c(c2)OCCO3)n1	-1	-2	?	4%
CCOCCCn1c(N)c(C(=O)Nc2sc3c(c2C(=O)OC)CCCC3)c2nc3ccccc3nc21	12	-45*	?	?
CCN(CC)c1ccc(/C=C/[N+](=O)[O-])cc1	-15	-1	?	?
CC[C@H](C)[C@H](NC(=O)[C@H](CCCN=C(N)N)NC(=O)[C@H](CCCN=C(N)N)NC(=O)[C@H](CC(C)C)NC(=O)[C@H](Cc1ccccc1)NC(=O)CNC(=O)CNC(=O)[C@@H](N)Cc1ccc(O)cc1)C(=O)O	.	.	.	-15%
COc1ccc(C(=O)Nc2ccccc2-c2nnn(CC(=O)Nc3ccc4c(c3)OCCO4)n2)cc1	0	1	?	-29%
CCOc1ccc2c3c1O[C@H]1[C@@H](O)C=C[C@H]4[C@@H](C2)N(C)CC[C@@]341	.	.	.	15%
CN1C(=O)C(=Cc2ccc(SC3CCCCC3)o2)C(=O)N(C)C1=O	8	-5	15%	56µM*
CCOC(=O)c1c(NC(=O)c2c(N)n(CCCOC)c3nc4ccccc4nc23)sc2c1CCCC2	0	.	16%	56µM*
COC1=C[C@H]2[C@H]3Cc4ccc(OC)c(O)c4[C@@]2(CCN3C)CC1=O	.	-13	.	-6%
OC(c1ccc(Cl)cc1)(c1cncnc1)c1ccccc1Cl (stereo unspecified)	.	-2	.	-12%
CNC(=S)S	.	3	.	-19%
CCOC(=O)c1c(N)n(Cc2ccco2)c2nc3ccccc3nc12	-14	-3	?	?
COCC(C)OC(=O)c1c(N)n(Cc2ccco2)c2nc3ccccc3nc12 (stereo unspecified)	-2	-1	.	32µM*
CC(=O)OCC1=C(C(=O)O)N2C(=O)C(NC(=O)CCCC(N)C(=O)O)C2SC1 (stereo unspecified)	.	7	.	-11%
CCN(CC)c1ccc(/C=C2\C(=O)NC(=S)N(C)C2=O)o1	5	1	?	-10%
O=C1NC(=S)NC(=O)C1C/C=C/c1ccccc1	-7	-1	-1%	45µM*
CC1=C(C(=O)O)N2C(=O)C(NC(=O)c3nn(C)cc3[N+](=O)[O-])C2SC1 (stereo unspecified)	0	1	-9%	4µM*
CC(C)(O)C1O[C@H]2CC[C@@]3(C)[C@@](O)(CC[C@H]4Cc5c([nH]c6ccccc56)[C@@]43C)C2=CC1=O (stereo partly specified)	.	.	.	-2%
N#Cc1ccc(CN2CCCC3(CCN(C(=O)Oc4ccccc4)CC3)C2)cc1	.	-1	.	-10%
O=C(NC1CCCCCC1)c1ccc[nH]c1=S	10	-1	23%	?
